An excerpt weighted towards active compounds, which were near 2.3% of everything screened.
ADAM17 inh – inhibits human ADAM17; P78536; recombinant ADAM17, EDANS/DABCYL FRET peptide cleavage; inhibition, % at 6.95 µM; hit rate 0.83% among 370,000; AID 720648;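 active means inhibition above the mean of compounds lying between control limits plus 3 SD, set per campaign, cut at about 8.5% in these data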;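 further: 0% = DMSO-only wells as the low control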
proKLK7 act – proKLK7 (human) activation, primary screen; P49862; purified proKLK7, EDANS-DABCYL substrate fluorescence; 100% is mature enzyme control, 0% vehicle; activation, % at 7 µM; hit rate 0.9% among 370,000; AID 652039;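 active means activation above the mean of all tested compounds plus 3 SD, computed per campaign excluding outliers beyond control limits, cut at about 13% in these data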
Target sequence (P49862 whole entry, looked up): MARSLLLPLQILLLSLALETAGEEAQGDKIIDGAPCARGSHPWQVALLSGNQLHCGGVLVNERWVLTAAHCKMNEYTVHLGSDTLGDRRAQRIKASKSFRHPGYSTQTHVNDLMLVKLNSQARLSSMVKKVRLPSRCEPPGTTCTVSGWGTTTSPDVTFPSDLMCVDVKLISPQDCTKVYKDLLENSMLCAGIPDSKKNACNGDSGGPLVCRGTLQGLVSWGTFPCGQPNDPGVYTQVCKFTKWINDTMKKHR
V-ATPase pHluor – alters yeast V-ATPase proton transport | hit rate 0.37% among 350,000 | response, % at 10 µM | AID 504577 | S. cerevisiae, pHLuorin cytosolic pH fluorescence; in the data active means response mostly above about 7.3%, no sharp cut-off; inactive means mostly below about 5.4%; further: actives read high
ADAM10 inh – inhibits human ADAM10 | inhibition, % at 7 µM | recombinant ADAM10, EDANS/DABCYL FRET peptide cleavage, 3 h | O14672 | hit rate 0.62% among 370,000;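 active means inhibition above a per-campaign cutoff equal to the mean of compounds falling between control-based bounds plus 3 SD, cut at about 20% in these data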;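 further: 0% = DMSO wells while the 100% control is not disclosed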
proKLK7 act conf – proKLK7 activation, confirmation; purified proKLK7, EDANS-DABCYL substrate fluorescence; scaled: vehicle 0, mature enzyme 100; shares compounds with proKLK7 act; activation, % at 7 µM; hit rate 68% among 3,200;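 active means activation, as change over the incubation, above the mean of all tested compounds plus 3 SD, cut at about 13% in these data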
EDANS-DABCYL int – optically interferes with EDANS-DABCYL signal, flagging KLK7 hits. hit rate 80% among 3,200. shares compounds with proKLK7 act. EDANS-DABCYL substrate fluorescence interference, no enzyme, 4 h; solvent 0%, active enzyme control 100%. activation, % at 7 µM;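 active means activation above the all-compound mean plus 3 SD, ignoring values outside control-based bounds, cut at about 4.8% in these data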;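 further: value is the 4 h activation minus the activation read at time zero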
EDANS interf – counter-screen for kallikrein-7 activators: EDANS-DABCYL interference, dose response; EDANS-DABCYL peptide fluorescence interference, no enzyme; EC50, µM; hit rate 20% among 250; AID 720493; shares compounds with proKLK7 act;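 active means compounds that raise the fluorescence signal in this interference counterscreen, with EC50 at or below 10 µM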;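 further: intact quenched peptide substrate alone read at 355 nm excitation and 520 nm emission; signal is fluorescence gain from T0 to T4 after four hours at room temperature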
Starred values were filed as active, the others as inactive; i = inactive; . = no result shown; ! = a repeat was not active.

SMILES | ADAM17 inh | proKLK7 act | V-ATPase pHluor | ADAM10 inh | proKLK7 act conf | EDANS-DABCYL int | others
O=C(COC(=O)c1ccccc1SCC(=O)N1CCCC1)NC1CCS(=O)(=O)C1 (stereo unspecified) | -2 | 0 | 1 | 1 | . | .
Cc1ccc2ccccc2[n+]1CCCS(=O)(=O)[O-] | -11 | 0 | -4 | -22 | . | .
C=CCNc1oc(/C=C/c2ccccc2)nc1C#N | i | 46* | 2 | i | 66* | 68*
Nc1nc2nccc(-c3ccco3)n2n1 | i | 17* | 1 | i | 15* | 27*
Nc1c2ccccc2nc2ccccc12 | -216 | 14*! | 0 | i | 52* | 71*
Cc1cccn2c(=O)c3cc(C(N)=S)c(=N)n(CCCOC(C)C)c3nc12 | -336 | 46* | 6 | i | 5 | 5.7*
CCC(=O)Oc1ccc2c(C)cc(=O)oc2c1C | -165 | 422* | 3 | -493 | 697* | 675*
CCC(=O)Nc1ccc(Cl)cc1C(=O)c1ccc[nH]1 | -8 | . | . | -6 | . | .
O=S1(=O)CC2c3ccc(F)cc3CN2CN1C1CCCC1 (stereo unspecified) | -6 | 0 | . | -11 | . | .
COc1cccc(OC)c1C1=CC(=O)C[C@H](c2ccc3c(c2)OCO3)C1 | 0 | 1 | 0 | -10 | . | .
C=CCN1CC(COCCCC)Oc2ccc(Cl)cc2S1(=O)=O (stereo unspecified) | -1 | 0 | . | -2 | . | .
Cc1cccc(C(=O)NC(=S)N2CCN(C)CC2)c1 | -3 | 0 | -1 | -5 | . | .
Nc1c(Cl)cc(Cl)cc1C(=O)OCC(=O)NC1CC1 | -479 | 22* | -3 | i | 36* | 33*
CN(C)c1ccc(-c2nc3ncc(Cl)cc3[nH]2)cc1 | i | 17* | . | i | -3 | 12*
N#CC1C(=O)Nc2cccnc21 (stereo unspecified) | -369 | 37* | 0 | i | 34* | 33*
Cc1cccn2c(=O)c3cc(C#N)c(=NC(=O)c4ccco4)n(Cc4ccco4)c3nc12 | -364 | 9 | -1 | i | . | .
CCOC(=O)c1cc(C(=O)OCC)c2ccccn2c1=O | i | 55* | -1 | i | 57* | 68*
CCCCn1c(=O)nc2n(-c3ccccc3)c3ccccc3cc-2c1=O | -150 | 15* | -4 | i | 16* | 24*
Cn1c2ccsc2c2ncn(Cc3ccccc3F)c(=O)c21 | i | 65* | 0 | i | 65* | 62*
Cc1ccc(S(=O)(=O)N[C@H](C(=O)Oc2ccc3c(C(F)(F)F)cc(=O)oc3c2)c2ccccc2)cc1 | . | . | 1 | . | . | .
COc1ccc(CCC(=O)Nc2nnc(C(C)(C)C)s2)cc1 | -1 | -1 | 1 | 6 | . | .
COC(=O)C1=C(C)N(C)C(=NCc2ccccc2C(F)(F)F)NC1c1ccc(F)cc1 (stereo unspecified) | -6 | 1 | . | -3 | . | .
Cc1ccc(NC(=O)CN(C)C(=O)Cn2nnc(-c3ccccc3C)n2)cc1 | -2 | 0 | 5 | 6 | . | .
COc1cc2c(cc1OC)C(Cc1ccc(O)cc1)N(C)CC2 (stereo unspecified) | -11 | 17* | 3 | -47 | 68* | 90*
CCC(C)NC(=O)c1cc2c(=O)[nH]c3ccc(C)cc3c2s1 (stereo unspecified) | -165 | 35* | -2 | -390 | -16 | -17
COc1cc(/C=C/C(=O)c2ccc(O)cc2)ccc1OCC#N | 4 | 16* | -1 | -18 | 3 | 4.2*
COc1ccccc1N1C(=O)CC(N(O)c2ccccc2)C1=O (stereo unspecified) | 1 | 117* | 9 | 9 | 192* | 195*

Screening data as filed in PubChem BioAssay.
